Consider 20 compounds from PubChem BioAssay (NCATS).

A short description of assay [1]: Cell Viability - LYMP2-025 (AID 976). Also: potency is read from the fitted curve at half-maximal effect. In a few lines: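 Seed 2500 LYMP2-025 cells/well; 5 hr at 37 C; add compound; 24 hr at 37 C; add CellTiter-Glo; 30 min RT; read luminescence. AC50 from Hill-modelled concentration-response.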
A short description of assay [2]: Cell Viability - LYMP2-002 (AID 977). Also: potency is read from the fitted curve at half-maximal effect. Summed up: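 Human lymphoblastoid LYMP2-002 cells, 2500 per well, exposed to compounds for 24 h at 37 C in complete medium; viability read as intracellular ATP by CellTiter-Glo luminescence, AC50 from Hill fits.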
A short description of assay [3]: Cell Viability - LYMP2-006 (AID 978). Also: nearly all actives have a fitted effect of over 60% in size. Also: potency is read from the fitted curve at half-maximal effect. In a few lines: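 Potency values are Hill-fit AC50s for decreases in intracellular ATP (CellTiter-Glo luminescence). LYMP2-006 lymphoblastoid cells, 2500 per well, were exposed to compound in complete culture medium for 24 hr at 37 C.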
Assay [4] is described as follows: Cell Viability - LYMP2-007 (AID 979).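 Also: cells exposed to compound for 24 h before reading; nearly all actives have a fitted effect of over 60% in size.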 Also: potency is read from the fitted curve at half-maximal effect. In a few lines: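 Luminescent ATP signal (CellTiter-Glo) serves as the viability read-out after 24 hr compound treatment of lymphoblastoid cells in complete medium at 37 C. Concentration-response data were fitted to the Hill equation to give AC50 values.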
The nature of assay [5]: Cell Viability - LYMP2-008 (AID 980). Also: nearly all actives have a fitted effect of over 60% in size. Also: potency is read from the fitted curve at half-maximal effect. In a few lines:
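qHTS, human lymphoblastoid line, 2500 cells/well; 5 hr preincubation, 24 hr compound, 37 C. CellTiter-Glo ATP luminescence. AC50 via Hill equation. Tetraoctylammonium bromide positive control.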

Assay [6] can be described thus: Cell Viability - LYMP2-010 (AID 981). Also: nearly all actives have a fitted effect of over 55% in size. Also: potency is read from the fitted curve at half-maximal effect. Summed up: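 Luminescent ATP signal (CellTiter-Glo) served as the viability read-out. Cells of the human lymphoblastoid line were treated with compound over a concentration range for 24 hours at 37 C, and AC50 values came from Hill-equation modeling.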
The nature of assay [7]: Cell Viability - LYMP2-012 (AID 982).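 Also: cellular ATP by luciferase luminescence where a drop means cytotoxicity; cells exposed to compound for one day before reading; nearly all actives have a fitted effect of over 55% in size.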 Also: potency is read from the fitted curve at half-maximal effect.
Assay [8] can be described thus: Cell Viability - LYMP2-014 (AID 983). Also: nearly all actives have a fitted effect of over 50% in size. Also: potency is read from the fitted curve at half-maximal effect. In a few lines: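 Luminescent ATP signal (CellTiter-Glo, 30 min at room temperature) serves as the viability read-out after 24 hr compound exposure at 37 C. Cells were seeded at 2500 per well and settled 5 hr beforehand.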
Assay [9] in a line: Cell Viability - LYMP2-016 (AID 984). Also: nearly all actives have a fitted effect of over 55% in size. Also: potency is read from the fitted curve at half-maximal effect. In a few lines: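 Cytotoxicity was scored by luminescent ATP content (CellTiter-Glo) after 24 h compound exposure at 37 C of a human lymphoblastoid line at 2500 cells/well. Concentration-response data were fitted to the Hill equation for AC50.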
A short description of assay [10]: Cell Viability - LYMP2-018 (AID 985). Also: nearly all actives have a fitted effect of over 50% in size. Also: potency is read from the fitted curve at half-maximal effect. In a few lines:
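Luminescent ATP signal (CellTiter-Glo, read after 30 min at room temperature) reports viable cells after 24 hr compound treatment at 37 C. Concentration-response data were fitted to the standard Hill equation for AC50.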

Assay [11] can be described thus: Cell Viability - LYMP2-020 (AID 986). Also: nearly all actives have a fitted effect of over 55% in size. Also: potency is read from the fitted curve at half-maximal effect. Summed up: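 Luminescent ATP signal (CellTiter-Glo, 30 min at room temperature) is the read-out after 24 h compound treatment of lymphoblastoid cells at 37 C. AC50 values come from Hill-equation fits across concentrations.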
Assay [12] is described as follows: Cell Viability - LYMP2-022 (AID 987). Also: nearly all actives have a fitted effect of over 55% in size. Also: potency is read from the fitted curve at half-maximal effect. Summed up: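 qHTS: human lymphoblastoid cells 2500/well; 5 hr 37 C; cpd added; 24 hr 37 C; CellTiter-Glo, 30 min RT; luminescence. AC50 via Hill fit; tetraoctylammonium bromide positive ctrl.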
The nature of assay [13]: Cell Viability - LYMP2-024 (AID 988). Also: nearly all actives have a fitted effect of over 60% in size. Also: potency is read from the fitted curve at half-maximal effect. Summed up:
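Steps: seed 2500 cells/well, 5 hr 37 C; add compound, 24 hr 37 C; add CellTiter-Glo, 30 min room temperature; read luminescence. AC50 derived by Hill modelling of concentration-dependent ATP loss.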

The nature of assay [14]: Cell Viability - LYMP2-026 (AID 989). Also: nearly all actives have a fitted effect of over 50% in size. Also: potency is read from the fitted curve at half-maximal effect. In a few lines:
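Luminescent ATP signal (CellTiter-Glo, 30 min room temperature) measures viable lymphoblastoid cells after 24 hr compound treatment at 37 C. Decreased ATP reflects acute toxicity; AC50 values come from Hill-equation modeling.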

A short description of assay [15]: Cell Viability - LYMP1-002 - Assay at 24 hr (AID 993). Also: potency is read from the fitted curve at half-maximal effect. Summed up: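 Cells plated 2500/well, 5 hr 37 C; compounds added, 24 hr 37 C; CellTiter-Glo added, 30 min RT; luminescence read. Tetraoctylammonium bromide positive control. Hill-equation AC50.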
A short description of assay [16]: Cell Viability - LYMP1-002 - Assay at 40 hr (AID 994). Also: nearly all actives have a fitted effect of over 60% in size. Also: potency is read from the fitted curve at half-maximal effect. In a few lines: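 Luminescent ATP signal served as the viability readout, with decreases taken as toxicity. Cells were treated with compounds across a concentration range for 40 hours at 37 C, and AC50 values came from standard Hill modeling.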
In assay [17] the target is Alpha-galactosidase A (Homo sapiens) (UniProt P06280). As to the kind of experiment: Counterscreen for Glucocerebrosidase Inhibitors: qHTS Assay for Human alpha-Galactosidase at pH 4.5 (AID 992). In a few lines:
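Concentration-response curves (0.7 nM to 77 uM final) were modeled with the Hill equation to give AC50. Reactions: 2 nM enzyme, 80 uM fluorogenic alpha-galactoside, pH 4.5 citric acid buffer, 20 min, room temperature.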
On the technique in general: The purpose of a counterscreen is to sort out artefacts and off-target activity.

Assay [18] concerns the target alpha-glucosidase (Oryza sativa, rice) (UniProt Q653V4). As to the kind of experiment: Counterscreen for Glucocerebrosidase Inhibitors: qHTS Assay for Rice alpha-Glucosidase at pH 5.0 (AID 997). In a few lines:
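Rice alpha-glucosidase (4 nM final) with 400 uM 4-methylumbelliferyl-alpha-D-glucopyranoside in citrate buffer pH 5.0, 20 min at room temperature, stopped at pH 10; fluorescence 365/440 nm, compounds 0.7 nM–77 uM, AC50 from Hill fits.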

Assay [19] is described as follows: Validation of Assay for Modulators of Lamin A Splicing (AID 1459; active = well fitted curve in the direction sought with a large enough effect in the signal ratio; the % refers to the signal ratio;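 also: cells exposed to compound for two days before reading; ratio rise marks activators and ratio drop marks inhibitors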). Summed up: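 Splicing correction read as GFP (500-530 nm) over DsRed2 (575-640 nm) object intensity after 48 h compound exposure of reporter HeLa S3 clones (600 cells/well, 2% FBS medium); ancitabine and cycloheximide titrations, 0.5% DMSO as vehicle.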
For assay [20], the target named is Alpha-galactosidase (Coffea arabica) (UniProt Q42656). As to the kind of experiment: Counterscreen for Glucocerebrosidase Inhibitors: qHTS Assay for Coffee Bean alpha-Galactosidase at pH 5.9 (AID 998). Summed up: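 Green coffee bean enzyme (2 nM) with 4-methylumbelliferyl alpha-D-galactopyranoside (80 uM) in 50 mM citric acid, 0.005% Tween-20, pH 5.9, 20 min at room temperature; compounds 0.7 nM–77 uM. Stopped at pH 10, fluorescence Ex365/Em440; Hill-fit AC50.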

Each structure is given as a SMILES string. Inconclusive results are not listed. Activity calls are given as the source filed them. Unless noted, calls follow the shape of the dose curve; as a rule, active = well fitted curve in the direction sought with a large enough effect; inconclusive = small, poorly fitted or top-dose-only effect, or another doubt; inactive = no such curve, though single readings can be large; an effect the other way counts as inactive or inconclusive.

Sequence of Alpha-galactosidase A (Homo sapiens) (P06280 whole entry, looked up): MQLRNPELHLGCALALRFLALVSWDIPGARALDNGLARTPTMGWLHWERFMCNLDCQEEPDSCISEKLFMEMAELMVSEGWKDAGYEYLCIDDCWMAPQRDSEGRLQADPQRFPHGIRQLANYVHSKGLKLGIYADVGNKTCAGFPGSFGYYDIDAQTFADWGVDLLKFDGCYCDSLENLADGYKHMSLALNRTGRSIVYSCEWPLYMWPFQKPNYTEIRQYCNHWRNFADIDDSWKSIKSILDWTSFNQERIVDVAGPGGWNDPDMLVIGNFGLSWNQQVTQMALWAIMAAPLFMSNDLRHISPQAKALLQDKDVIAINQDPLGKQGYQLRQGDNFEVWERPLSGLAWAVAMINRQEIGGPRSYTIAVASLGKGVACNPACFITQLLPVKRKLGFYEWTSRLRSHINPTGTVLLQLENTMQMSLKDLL
Sequence of Alpha-galactosidase (Coffea arabica) (Q42656 whole entry, looked up): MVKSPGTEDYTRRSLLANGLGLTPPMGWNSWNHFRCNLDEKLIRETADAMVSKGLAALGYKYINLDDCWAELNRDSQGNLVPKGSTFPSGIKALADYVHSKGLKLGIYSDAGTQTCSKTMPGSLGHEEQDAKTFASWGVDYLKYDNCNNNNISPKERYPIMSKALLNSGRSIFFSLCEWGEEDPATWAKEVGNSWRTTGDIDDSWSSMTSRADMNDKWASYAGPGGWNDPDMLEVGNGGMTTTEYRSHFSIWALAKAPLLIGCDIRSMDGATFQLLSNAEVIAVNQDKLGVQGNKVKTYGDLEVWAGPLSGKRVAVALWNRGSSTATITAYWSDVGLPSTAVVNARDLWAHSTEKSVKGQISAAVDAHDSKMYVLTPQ

Take `O=Cc1ccco1`: the Potency result in assay [1], in assay [2], in assay [3], in [4], in [5] and in assay [6] was “inactive” throughout. The Potency entry in assay [7], in assay [8], in assay [9], in assay [10], in assay [11] and in [12] was “inactive” each time. In addition, the Potency result in assay [13], in assay [14], in assay [15] and in [16] was “inactive” throughout.

As for `ClC=C(Cl)Cl`, the Potency entry in [1], in assay [2], in assay [3], in [4], in [5] and in [6] was “inactive” in each case. Besides, the Potency result in assay [7], in assay [8], in assay [9], in assay [10], in assay [11] and in assay [12] was “inactive” each time. Besides, the Potency result in assay [13], in assay [14], in assay [15] and in assay [16] was “inactive” in each case.

As for `CCCN(CCC)C1Cc2cc(OC)c(OC)cc2C1`, the compound was called inactive in [17], in assay [18] and in assay [19].

With `O=C(O)C(Cl)(Cl)Cl`, the Potency entry in [1], in assay [2], in [3], in assay [4], in [5] and in assay [6] was “inactive” each time. The Potency result in assay [7], in [8], in [9], in assay [10], in assay [11] and in assay [12] was “inactive” each time. Further, the Potency result in assay [13], in assay [14], in assay [15] and in [16] was “inactive” in each case.

For the compound `CN(N=O)c1cc(O)ccc1O`, the compound was called inactive in assay [17], in assay [18] and in assay [19].

For `CC(C)NP(=O)(NC(C)C)OP(=O)(NC(C)C)NC(C)C`, the result in [17], in assay [18], in assay [20] and in assay [19] was inactive.

Regarding `O=C1CCO1`, the Potency result in [1], in assay [2], in assay [3], in [4], in assay [5] and in assay [6] was “inactive” throughout. Further, the Potency result in assay [7], in [8], in assay [9], in [10], in assay [11] and in assay [12] was “inactive” throughout. The Potency result in [13], in assay [14], in assay [15] and in assay [16] was “inactive” throughout.

As to `CCCN(CCC)CCc1ccc(O)c(O)c1`, the result in assay [17], in [18], in assay [20] and in assay [19] was inactive.

As for `CC(C)Nc1ccc(Nc2ccccc2)cc1`, the Potency in assay [1] was 50.1 µM (active); in assay [2], 25.1 µM (active); in [3] it was 25.1 µM (active); in assay [4], 25.1 µM (active); in [5], 39.8 µM (active); in [6], 25.1 µM (active). The Potency in [7] is 25.1 µM (active); in [8], 39.8 µM (active); in assay [9] it was 31.6 µM (active); in assay [10] it was 20 µM (active); in assay [11], 25.1 µM (active); in [12], 15.8 µM (active). In addition, the Potency was 12.6 µM (active) in [13], 39.8 µM (active) in [14], 31.6 µM (active) in [15] and 50.1 µM (active) in [16].

For the compound `NC(N)=NOCC[C@H](N)C(=O)O`, the compound was classed as inactive in assay [17], in [18] and in [19].

For the compound `Cc1sc2ccccc2c1CC1=NCCN1`, the call in assay [17], in [18], in [20] and in assay [19] was inactive.

Consider `COc1ccc2[nH]c3c(c2c1)CCNC3`, for which the outcome in [17], in assay [18] and in assay [19] was inactive.

As for `C[C@H]1CCC[C@H](O)CCCCCc2cc(O)cc(O)c2C(=O)O1`, the Potency entry in assay [1], in [2], in [3], in [4], in assay [5] and in [6] was “inactive” each time. Further, the Potency result in [7], in assay [8], in assay [9], in assay [10], in [11] and in [12] was “inactive” in each case. Moreover, the Potency result in [13], in [14], in assay [15] and in [16] was “inactive” each time.

With `CN1CCC(c2c[nH]c3ccc(O)cc23)CC1`, the compound was called inactive in assay [17], in assay [18], in [20] and in assay [19].

Regarding `NCCc1ccc(S(=O)(=O)F)cc1`, the compound was called inactive in assay [17], in assay [18], in assay [20] and in assay [19].

For the compound `ClC(Cl)(Cl)Cl`, the Potency result in [1], in assay [2], in assay [3], in assay [4], in assay [5] and in [6] was “inactive” in each case. For the same compound, the Potency result in assay [7], in assay [8], in assay [9], in [10], in [11] and in assay [12] was “inactive” each time. In addition, the Potency result in assay [13], in [14], in assay [15] and in [16] was “inactive” in each case.

Regarding `CN1CCc2cccc(Cl)c2CC1`, the outcome in assay [17], in assay [18] and in assay [19] was inactive.

Regarding `COc1ccc2[nH]cc(CCN)c2c1`, the compound was called inactive in assay [17], in [18], in assay [20] and in [19].

`O=C(O)c1cc[c]([Hg][Cl])cc1`: the compound was called inactive in [17], in assay [18] and in [19].

As to `CCCCCCCCOC(=O)c1ccccc1C(=O)OCCCCCCCC`, the Potency result in [1], in assay [2], in assay [3], in [4], in [5] and in assay [6] was “inactive” throughout. For the same compound, the Potency result in assay [7], in [8], in [9], in assay [10], in [11] and in assay [12] was “inactive” throughout. In addition, the Potency entry in assay [13], in assay [14], in [15] and in [16] was “inactive” in each case.
